Measured values from PubChem BioAssay AID624483 (NMMLSC, 2012).
In all, about 360,000 compounds went through this assay and about 11,000 (3.1%) were called active. Another 2% or so got no clear call; they are omitted. Shown is part of a subset that was picked to be rich in actives. Unmarked numbers belong to inactive results. No stated cut-off is given here; in the data, active means fluorescence intensity above about 16000; inconclusive means no clear call, values can overlap the other calls; inactive means below that.

Assay: compound fluorescence in toxin protease inhibitor counterscreen, primary screen, artefact control for toxin protease inhibitor project, biochemical, multiplex microsphere, HTS (AID 624483)
Details: compound autofluorescence counterscreen, microsphere flow cytometry; hits give high values

SMILES	fluorescence intensity
Cc1ccc2c(=O)oc(N(C)C)nc2c1	2560
FC(F)(F)c1ccccc1Cc1c(-c2ccccc2)nc2c3ccccc3ccn12	6460
CCOC(=O)c1cc(NC(=O)c2cccnc2)cc(C(=O)OCC)c1	24800 (active)
CC1(C)Oc2ccc3ccc(=O)oc3c2/C(=C/NCCO)C1=O	2160
Cn1c(C(=O)NCCCN2CCCCC2)cc2sccc21	8510
Cn1c(SCC(=O)C(C)(C)C)nnc1-c1ccccn1	9760
O=C(NCCC(=O)N1O[C@@H]2C=C[C@H]1C2)OCC1c2ccccc2-c2ccccc21	3360
Cc1ccc(CN(Cc2cccnc2)C(=S)Nc2cc(Cl)ccc2C)cc1	4690
COc1ccc(CNC(=O)c2ccc(-c3cccnc3)c3ccoc23)cc1OC	3080
Cn1c(=O)[nH]c(=O)c2c1nc(NCCCn1ccnc1)n2Cc1cccc(Br)c1	4650
Cc1cc(C(F)(F)F)nc(SCC(=O)Nc2nccs2)n1	4960
CC(C)(C)OC(=O)N[C@H](C(=O)OC(C)(C)C)c1ccc(Br)cc1	3740
O=C(O)CCSc1nnc(-c2ccccc2)n1-c1ccccc1	22100 (active)
O=C1Cc2ccccc2Sc2ccc(Cl)cc21	6230
CCCc1nc2oc3c(=O)[nH]cnc3c2c2c1COC(C)(C)C2	3850
Cn1c(-c2ccc(F)cc2)cnc1SCC(=O)NCc1ccco1	9840
CCOc1ccccc1NC(=O)c1cccnc1	3020
CCCOc1ccc(F)cc1-c1cc(C(=O)Nc2ccc(F)cc2)[nH]n1	3520
Cc1cccc(NC(=O)C2CCN(C(=O)NC3CCCCC3)CC2)c1	3730
CCC(=O)N1CCCC1(C)C(=O)Nc1ccc2c(c1)CCN2C(C)=O (centres undefined)	4080
Fc1cccc(Cc2c(-c3cccc(Cl)c3)nc3ccc(Br)cn23)c1	19700 (active)
CCOC(=O)C1(C)CCCN(C(=O)c2cccc(Cl)c2)C1 (centres undefined)	3450
Nc1ncnc2c1ncn2[C@@H]1O[C@H](C(=O)NCC(F)(F)F)[C@@H](O)[C@H]1O	5880

SMILES	fluorescence intensity
CS(=O)(=O)N1CCN(c2ccc(C(=O)NC3C4CC5CC(C4)CC3C5)cc2[N+](=O)[O-])CC1 (centres undefined)	17000 (active)
CCCc1cc(=O)[nH]c(SCC(=O)Nc2ccc(C(=O)Nc3ccccc3OC)cc2)n1	3560
OCCC#Cc1ccc(N2C(c3ccsc3)=Cc3ccc(F)cc3C2c2c[nH]c3ccccc23)cc1 (centres undefined)	4910
O=C(O)CSc1nnc(-c2ccc3c(c2)OCO3)n1-c1ccccc1	2040
Cc1[nH]c2ccccc2c1CCN(Cc1cccs1)C(=S)NC(C)(C)C	4220
Cc1[nH]c2ccccc2c1C(=O)CSCC(=O)O	23600 (active)
Cc1ccn(-c2cccc(-n3ccc(C)n3)n2)n1	2160
CC(=O)c1c(Nc2ccccc2)sc(C(=O)c2ccccc2)c1C	2060
Cc1cc(Br)ccc1NC(=O)CCCOc1cc(=O)n(C)c2ccccc12	3350
COc1ccccc1N1CCN(S(=O)(=O)c2ccc3c(c2)NC(=O)CS3)CC1	5880
CCC(=NCc1ccco1)c1c(O)n(Cc2ccccc2)c(=O)[nH]c1=O	16900 (active)
CC(C)NC(=O)N1Cc2cc(C(=O)NCC(F)(F)F)nc(-c3cccc(-c4cc5ccccc5o4)c3)c2[C@@H]1CCO	6410
CCCC/S(C)=N/S(=O)(=O)c1ccc(C)cc1 (centres undefined)	1940
O=C1c2cccnc2C(Nc2ccc(S(=O)(=O)N3CCCCCC3)cc2)N1Cc1ccccc1 (centres undefined)	21600 (active)
O=C(COC(=O)CCc1nc2ccccc2c(=O)[nH]1)Nc1ccc(N2CCOCC2)cc1	4110
CCOCCn1c(C(C)C)nc2ccccc21	3860
CCOCC(=O)NCc1ccc2c(c1)cc(C)n2C	4110
CCCc1nc2c3ccccc3ccn2c1Cc1ccccc1C(F)(F)F	5310
CCOc1ccc(NC(=O)CCNC(=O)c2ccc(Br)cc2)cc1	3030
CCN(C(=O)CSc1nc(N)cc(=O)[nH]1)C1CCS(=O)(=O)C1 (centres undefined)	3860
COC(=O)Nc1ccc(S(=O)(=O)N(C)CC(F)(F)C(F)F)cc1	3990
O=C(c1c(F)cccc1Cl)N1CCN(c2ccccn2)CC1	6090
CCCC(=O)N1c2ccccc2NC2=C(C(=O)CCC2)C1c1ccc(F)cc1 (centres undefined)	6490

SMILES	fluorescence intensity
O=C(Cc1ccc(-n2c(=O)[nH]c3ccccc3c2=O)cc1)N1CCN(c2cccc(Cl)c2)CC1	22000 (active)
Nc1ncnc2c1ncn2[C@@H]1O[C@H](CNC(=O)[C@H](N)Cc2cccnc2)[C@@H](O)[C@H]1O	6300
CCOC(=O)c1nnn(-c2nc(OC)nc(N(C)C)n2)c1-c1ccccc1	4860
CCn1c(SCC(=O)Nc2sc(C)c(C)c2C#N)nnc1C1CC1	4370
CC(C)Nc1ncnc2c1ncn2[C@H]1CN(Cc2ccncc2)C[C@@H](CO)O1	2910
CC1=C(C(=O)N(C(C)C)C(C)C)CC(CC(=O)NCCCCc2ccccc2)C(=O)N1CCC1=CCCCC1 (centres undefined)	5390
COC(=O)[C@]12CCCCC=C1N(Cc1ccco1)C(=O)[C@H](CC(=O)NCC1CCCCC1)C2	4680
Cc1c(NC(=O)c2coc(=O)c(Br)c2)c(=O)n(-c2ccccc2)n1C	2950
CCOc1ccc(NC(=O)c2ccc(NC(=O)COC(=O)c3ccc(NC(=O)CC#N)cc3)cc2)cc1	4430
CC1(C(=O)Nc2cccnc2)Cc2c(-c3ccccc3)ccnc2O1 (centres undefined)	2820
Cc1ccc(N=Cc2c(O)n(-c3nccs3)c(=O)c3ccccc23)c(C)c1	2410
CC(C)(C)SCCSC1=CC(=O)CC(c2ccccc2)C1 (centres undefined)	3630
Cc1ccc(CSc2nnc(-c3cnccn3)n2C)cc1	4420
CC1(C)CC(=O)C=C(NCCCNC2CCCCC2)C1	16400 (active)
COC(=O)c1ccc(Oc2nc(NC(C)C)nc(SC)n2)cc1	2470
COc1cccc(NC(=O)CCc2nnc3ccc(N4CCC(C)CC4)nn23)c1	5600
O=C(c1ccc2c(c1)OCCO2)C1CCN(S(=O)(=O)c2cccc(F)c2)CC1	17000 (active)
COCCNCCOCCOc1cccc(OC)c1	2470
O=C(NCc1ccccc1)C1c2ccccc2OCC(=O)N1CCCN1CCOCC1 (centres undefined)	4950
NC(c1csc(NC(=O)Nc2ccccc2Oc2ccccc2)n1)c1ccccc1Cl (centres undefined)	3590
C=C(C)C1CC=C(C)/C(=N\NC(=O)CNc2ccccc2OC)C1 (centres undefined)	2580
O=S(=O)(NC1CC1)c1ccc2c3c(cccc13)CC2	4730
Cc1ccccc1CCN(CC(=O)NC1CCCCC1)C(=O)c1csnn1	4280

SMILES	fluorescence intensity
CCCC(C)n1[nH]c(=O)c2c1NC(=O)CSC2c1ccc(OC)c(OC)c1 (centres undefined)	20600 (active)
CC1CCCCC1NC(=O)CCS(=O)(=O)c1cccc2nonc12 (centres undefined)	4530
CCn1c(CN2C(=O)CSc3ccccc32)n[nH]c1=S	6470
CSCC(NS(=O)(=O)c1ccc(C)cc1)C(=O)O (centres undefined)	4880
CCOC(=O)CNC(=O)CN1C(=O)CCSc2ccccc21	20800 (active)
COc1ccc(NC(=O)CN(C)S(=O)(=O)c2ccccc2)cc1OC	16600 (active)
NC(=O)CC(NC(=O)Cc1cccc2ccccc12)c1ccc(NCc2cc(F)ccc2F)c([N+](=O)[O-])c1 (centres undefined)	4100
COCCNC(=O)C(c1ccc(C)cc1)N(C(=O)CCC(=O)Nc1ccccn1)c1cccc(C)c1 (centres undefined)	4510
N#CCCN(C(=O)Nc1ccc(Cl)c(Cl)c1)C1CCCCC1	2920
CN1OC[C@@H]2CN(C(=O)c3cccc4ccccc34)[C@H](c3ccc(N4CCCCC4)cc3)C[C@@H]21	11700
CCOc1ccc(C)cc1S(=O)(=O)NC1CCCCCC1	5960
O=C(O)Cc1ccc(NC(=O)C2CCCCC2C(=O)O)cc1 (centres undefined)	4130
Cc1ccccc1/[N+]([O-])=C/c1ccncc1	3600
COC(=O)Cc1cc(=O)oc2c(C)c(O)ccc12	19200 (active)
CCN(CC)C(=O)C1=C(C)N(Cc2ccc(C(C)(C)C)cc2)C(=O)C(CC(=O)NCc2cccc3ccccc23)C1 (centres undefined)	3960
COc1ccc2ccccc2c1CNCc1ccccn1	22000 (active)
CCOC(=O)c1cc2cc(OC)ccc2n1C1CCN(C)CC1	5150
CCOP(=O)(OCC)C(Cc1ccccc1)N=C(c1ccccc1)c1ccccc1 (centres undefined)	5750
Cc1oc(-c2ccccc2Cl)[n+]([O-])c1C	25200 (active)
O=c1c2ccccc2nc(-c2ccc(Cl)cc2Cl)n1-c1ccncc1	18700 (active)
